Activity calls are given as the source filed them. How the source made its calls: active means hit-call score of the fitted dose curve at least 0.9, where 1 is the maximum; inactive means score below 0.9.
Key:
[1] = target: Transcription factor E2F1 (Homo sapiens) (UniProt Q01094); assay: ATG_E2F_CIS: Attagene CIS-FACTORIAL HepG2 Assay for human E2F Transcription Factor 1 (AID 2282935); settings: HepG2 Attagene cis-reporter, E2F reporter RNA transcripts; actives raise or lower the signal
Method in brief: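 Cis-element reporter mRNA induction in transiently transfected HepG2, 24 h exposure. Activity fitted in both directions relative to DMSO negative control.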

[2] = ATG_E_Box_CIS: Attagene CIS-FACTORIAL HepG2 Assay for human Enhancer Box (E-box) (AID 2282936); settings: HepG2 E-box cis-reporter transcription, actives raise or lower the signal
Method in brief: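 Cells: HepG2 (human liver), transient MRTU transfection. Exposure 24 h. RNA → oligo(dT) RT → PCR → 6-FAM label → HpaI → CE. Activity fitted both directions relative to DMSO.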

[3] = ATG_EGR_CIS: Attagene CIS-FACTORIAL HepG2 Assay for human Early Growth Response 1 (EGR1) (AID 2282938); settings: HepG2 Attagene CIS-FACTORIAL EGR reporter mRNA; actives raise or lower the signal
Method in brief: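 Activity is taken as induction or loss of reporter mRNA versus DMSO, fitted bidirectionally. Transcripts from cis-regulated reporter units in transiently transfected HepG2 were measured after 24 h by RT-PCR with capillary electrophoresis.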

[4] = ATG_ERE_CIS: Attagene CIS-FACTORIAL HepG2 Assay for Estrogen Response Element (ERE) (AID 2282940); settings: HepG2 ERE cis-reporter, Attagene RNA transcript; actives raise or lower the signal
Method in brief: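 Cells used were human hepatoma HepG2, transfected with multiple reporter transcription units under cis-regulatory promoters. Reporter mRNA, read 24 h post-dosing via fluorescent RT-PCR products on capillary electrophoresis, was fitted bidirectionally relative to DMSO.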

[5] = ATG_Ets_CIS: Attagene CIS-FACTORIAL HepG2 Assay for human Erythroblast Transformation Specific (ETS) (AID 2282941); settings: HepG2 ETS cis-reporter transcription, actives raise or lower the signal
Method in brief: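 Steps: transfect HepG2 with multiple reporter units; treat compound 24 h; isolate RNA, DNase-treat, reverse-transcribe; PCR-amplify, label with 6-FAM, digest with HpaI; separate by capillary electrophoresis. Activity fitted both directions versus DMSO.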

[6] = target: Hepatocyte nuclear factor 3-beta (Homo sapiens) (UniProt Q9Y261); assay: ATG_FoxA2_CIS: Attagene CIS-FACTORIAL HepG2 Assay for human Forkhead box A2 (FOXA2) (AID 2282942); settings: HepG2 cis-reporter transcription factor activity, 24 h; actives raise or lower the signal
Hepatocyte nuclear factor 3-beta (Homo sapiens), sequence (Q9Y261 whole entry, looked up): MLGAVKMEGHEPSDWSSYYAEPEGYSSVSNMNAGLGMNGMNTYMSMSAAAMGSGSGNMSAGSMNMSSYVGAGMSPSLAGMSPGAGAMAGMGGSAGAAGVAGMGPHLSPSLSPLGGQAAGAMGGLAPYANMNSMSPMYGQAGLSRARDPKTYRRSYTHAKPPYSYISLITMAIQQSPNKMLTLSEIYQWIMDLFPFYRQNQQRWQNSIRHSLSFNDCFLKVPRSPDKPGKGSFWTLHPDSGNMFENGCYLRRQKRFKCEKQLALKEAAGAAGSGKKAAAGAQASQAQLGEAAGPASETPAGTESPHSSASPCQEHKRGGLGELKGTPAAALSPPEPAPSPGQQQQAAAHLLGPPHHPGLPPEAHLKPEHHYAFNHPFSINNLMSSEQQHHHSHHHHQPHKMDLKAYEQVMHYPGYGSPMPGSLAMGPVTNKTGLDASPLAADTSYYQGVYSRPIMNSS
Method in brief: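 Reporter transcript induction is measured by fluorescence after capillary electrophoresis of RT-PCR products from HepG2 cells exposed 24 h. Cis-regulated reporter units report endogenous factor activity; curves fitted both directions against DMSO.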

[7] = ATG_FoxO_CIS: Attagene CIS-FACTORIAL HepG2 Assay for human Forkhead box O (FoxO) (AID 2282943); settings: HepG2 Attagene cis-reporter, FoxO element, mRNA; actives raise or lower the signal
Method in brief: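 Human hepatoma HepG2 cells carry transiently introduced reporter transcription units controlled by cis promoter elements. Chemical treatment lasted 24 h, and mRNA signal was compared with DMSO.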

[8] = ATG_GLI_CIS: Attagene CIS-FACTORIAL HepG2 Assay for human Zinc Finger Protein GLI1 (AID 2282945); settings: HepG2, Attagene cis-factorial reporter mRNA, GLI element; actives raise or lower the signal
Method in brief: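 Bidirectional curve fits relative to DMSO, using reporter mRNA levels from RT-PCR plus capillary electrophoresis. Cells were HepG2 transiently carrying cis-regulated reporter constructs, harvested 24 h after dosing.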

[9] = target: Bile acid receptor (Homo sapiens) (UniProt Q96RI1); assay: ATG_IR1_CIS: Attagene CIS-FACTORIAL HepG2 Assay for human Nuclear Receptor Subfamily 1 Group H Member 4 (NR1H4), IR1 submotif (AID 2282946); settings: IR1 reporter transcription, actives raise or lower the signal
Bile acid receptor (Homo sapiens), sequence (Q96RI1 whole entry, looked up, the tested form may be a part): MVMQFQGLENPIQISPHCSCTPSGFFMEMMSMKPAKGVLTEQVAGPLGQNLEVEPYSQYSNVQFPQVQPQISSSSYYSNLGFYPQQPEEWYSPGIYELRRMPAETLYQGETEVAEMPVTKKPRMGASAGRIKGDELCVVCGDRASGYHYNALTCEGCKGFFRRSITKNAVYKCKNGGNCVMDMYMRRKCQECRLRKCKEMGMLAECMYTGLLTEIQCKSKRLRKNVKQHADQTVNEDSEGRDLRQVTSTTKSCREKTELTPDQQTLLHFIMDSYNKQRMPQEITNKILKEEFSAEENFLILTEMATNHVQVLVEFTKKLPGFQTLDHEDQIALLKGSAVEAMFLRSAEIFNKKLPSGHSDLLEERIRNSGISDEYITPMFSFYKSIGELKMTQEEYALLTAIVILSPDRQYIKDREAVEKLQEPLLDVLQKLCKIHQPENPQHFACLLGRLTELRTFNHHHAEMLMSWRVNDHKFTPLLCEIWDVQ
Method in brief: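 Cells (human HepG2) carry transiently transfected cis-promoter reporter transcription units. Compounds are incubated 24 h, total RNA is reverse-transcribed and amplified, and labelled fragments are resolved by capillary electrophoresis. Curves use DMSO as baseline.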

[10] = ATG_ISRE_CIS: Attagene CIS-FACTORIAL HepG2 Assay for human Interferon Regulatory Factor 1 (IRF1) binding to an Interferon-Stimulated Response Element (ISRE) (AID 2282948); settings: HepG2 ISRE cis-reporter (Attagene), mRNA transcription readout; actives raise or lower the signal
Method in brief: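 Transfected HepG2 (multiple reporter transcription units, cis elements) dosed 24 h. RNA → oligo(dT) RT → PCR → 6-FAM primer extension → HpaI → CE. DMSO = negative control/baseline.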

[11] = ATG_M_32_CIS: Attagene CIS-FACTORIAL HepG2 Assay for M32 Transcription Factor (Internal Marker) (AID 2282949); settings: HepG2 Attagene cis-factorial M32 reporter, mRNA; actives raise or lower the signal;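 further: background control marker of the multiplexed CIS panel rather than a real target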
Method in brief: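 Fluorescent capillary electrophoresis peaks of HpaI-digested, FAM-labelled RT-PCR reporter products give the signal. Source: transiently transfected human liver HepG2 cells, 24 h after chemical dosing; bidirectional fitting against DMSO.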

[12] = ATG_M_06_CIS: Attagene CIS-FACTORIAL HepG2 Assay for M06 Transcription Factor (Internal Marker) (AID 2282950); settings: HepG2 Attagene CIS-FACTORIAL M06 internal marker reporter; actives raise or lower the signal
Method in brief: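 Steps: transfect HepG2 with multiplexed cis-element reporter constructs; dose chemical 24 h; extract RNA with DNase treatment; reverse-transcribe, PCR-amplify, 6-FAM label, HpaI digest; separate fragments by capillary electrophoresis. Activity fitted both directions versus DMSO.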

[13] = target: Hypoxia-inducible factor 1-alpha (Homo sapiens) (UniProt Q16665); assay: ATG_HIF1a_CIS: Attagene CIS-FACTORIAL HepG2 Assay for human Hypoxia Inducible Factor 1 (HIF1A) (AID 2282951); settings: HepG2 Attagene cis-factorial HIF1a reporter transcription; actives raise or lower the signal
Hypoxia-inducible factor 1-alpha (Homo sapiens), sequence (Q16665 whole entry, looked up): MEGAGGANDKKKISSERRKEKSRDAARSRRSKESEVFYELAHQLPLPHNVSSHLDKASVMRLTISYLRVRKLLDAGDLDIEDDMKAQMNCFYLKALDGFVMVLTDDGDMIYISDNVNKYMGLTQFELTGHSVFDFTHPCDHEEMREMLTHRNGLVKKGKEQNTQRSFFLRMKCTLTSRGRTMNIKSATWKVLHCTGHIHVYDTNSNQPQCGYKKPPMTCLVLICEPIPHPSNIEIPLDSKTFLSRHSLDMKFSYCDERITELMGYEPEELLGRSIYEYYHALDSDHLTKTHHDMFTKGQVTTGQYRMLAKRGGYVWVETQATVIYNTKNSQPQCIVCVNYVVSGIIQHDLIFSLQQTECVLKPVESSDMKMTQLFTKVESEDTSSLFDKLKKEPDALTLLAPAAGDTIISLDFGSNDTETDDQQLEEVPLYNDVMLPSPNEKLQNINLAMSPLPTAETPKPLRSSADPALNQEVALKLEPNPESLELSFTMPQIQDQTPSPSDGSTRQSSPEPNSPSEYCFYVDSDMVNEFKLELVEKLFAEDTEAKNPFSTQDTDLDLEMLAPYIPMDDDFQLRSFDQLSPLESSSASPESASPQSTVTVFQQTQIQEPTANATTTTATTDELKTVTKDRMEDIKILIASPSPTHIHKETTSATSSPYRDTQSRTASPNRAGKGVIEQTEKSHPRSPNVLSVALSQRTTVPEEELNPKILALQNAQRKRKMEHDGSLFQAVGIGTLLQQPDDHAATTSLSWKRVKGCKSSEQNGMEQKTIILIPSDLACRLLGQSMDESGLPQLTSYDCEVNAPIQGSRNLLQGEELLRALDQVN
Method in brief: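 Fluorescence intensity of capillary-separated, 6-FAM-labelled reporter amplicons gives mRNA induction in HepG2 cells carrying transfected cis-promoter reporter units; cells exposed 24 h, responses fitted up or down from DMSO.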

[14] = target: Hepatocyte nuclear factor 6 (Homo sapiens) (UniProt Q9UBC0); assay: ATG_HNF6_CIS: Attagene CIS-FACTORIAL HepG2 Assay for human Hepatocyte Nuclear Factor 6 (HNF6) (AID 2282952); settings: HepG2 Attagene cis-factorial HNF6 reporter transcription; actives raise or lower the signal
Hepatocyte nuclear factor 6 (Homo sapiens), sequence (Q9UBC0 whole entry, looked up): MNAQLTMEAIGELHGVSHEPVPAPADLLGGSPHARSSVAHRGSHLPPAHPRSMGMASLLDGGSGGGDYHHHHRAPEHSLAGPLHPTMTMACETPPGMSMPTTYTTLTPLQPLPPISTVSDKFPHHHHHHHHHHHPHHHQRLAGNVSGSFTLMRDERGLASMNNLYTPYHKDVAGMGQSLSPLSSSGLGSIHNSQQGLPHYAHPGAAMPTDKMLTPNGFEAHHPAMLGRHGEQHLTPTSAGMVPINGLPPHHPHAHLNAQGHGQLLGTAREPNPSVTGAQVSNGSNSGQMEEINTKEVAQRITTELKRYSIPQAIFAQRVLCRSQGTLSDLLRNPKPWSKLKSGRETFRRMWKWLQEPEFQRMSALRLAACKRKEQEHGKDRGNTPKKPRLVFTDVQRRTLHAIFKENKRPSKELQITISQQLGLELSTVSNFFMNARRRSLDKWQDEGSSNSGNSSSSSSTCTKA
Method in brief: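 HepG2 cells transiently transfected with cis-element-driven multiple reporter transcription units, dosed 24 h; reporter mRNA quantified by RT-PCR, FAM primer extension, HpaI digestion and capillary electrophoresis; bidirectional fit versus DMSO baseline.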

[15] = target: Heat shock factor protein 1 (Homo sapiens) (UniProt Q00613); assay: ATG_HSE_CIS: Attagene CIS-FACTORIAL HepG2 Assay for human Heat Shock Transcription Factor 1 (HSE) (AID 2282953); settings: HepG2 HSE cis-reporter, Attagene RNA transcription; actives raise or lower the signal
Heat shock factor protein 1 (Homo sapiens), sequence (Q00613 whole entry, looked up, the tested form may be a part): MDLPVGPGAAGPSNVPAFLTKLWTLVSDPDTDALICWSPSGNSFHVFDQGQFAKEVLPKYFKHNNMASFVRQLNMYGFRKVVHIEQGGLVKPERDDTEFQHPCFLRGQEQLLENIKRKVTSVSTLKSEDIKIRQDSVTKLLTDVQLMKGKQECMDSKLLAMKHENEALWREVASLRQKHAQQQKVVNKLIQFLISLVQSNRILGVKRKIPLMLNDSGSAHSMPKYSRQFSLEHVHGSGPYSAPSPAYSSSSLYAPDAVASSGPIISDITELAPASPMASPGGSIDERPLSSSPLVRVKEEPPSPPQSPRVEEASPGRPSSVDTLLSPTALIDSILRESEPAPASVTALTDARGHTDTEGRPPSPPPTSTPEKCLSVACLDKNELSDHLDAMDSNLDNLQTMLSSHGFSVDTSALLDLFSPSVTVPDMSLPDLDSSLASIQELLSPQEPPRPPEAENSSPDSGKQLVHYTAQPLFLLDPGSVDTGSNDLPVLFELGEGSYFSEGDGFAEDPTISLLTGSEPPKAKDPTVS
Method in brief: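 Cells were transfected with cis-element-driven reporter constructs, dosed for 24 h, then total RNA was reverse-transcribed and reporter cDNA amplified, FAM-labelled and digested with HpaI. Fragments were resolved by capillary electrophoresis; gain or loss was fitted against DMSO.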

[16] = ATG_MRE_CIS: Attagene CIS-FACTORIAL HepG2 Assay for human Metal Responsive Element (MRE) (AID 2282954); settings: HepG2 MRE cis-reporter transcription, Attagene multiplex; actives raise or lower the signal
Method in brief: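 Transient MRTU transfection of HepG2 (FuGene 6); 24 h dosing; total RNA → oligo(dT) RT, PCR, 6-FAM primer extension, HpaI cut, CE. Bidirectional fit vs DMSO.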

[17] = ATG_GATA_CIS: Attagene CIS-FACTORIAL HepG2 Assay for human GATA Binding Protein (AID 2282944); settings: HepG2 GATA cis-element reporter, Attagene multiplex mRNA; actives raise or lower the signal
Method in brief: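 Endogenous transcription factor activity was captured through cis-promoter-driven reporters in transfected HepG2 cells. After 24 h exposure, reporter transcripts were quantified by RT-PCR with fluorescent capillary electrophoresis, and responses fitted both directions against DMSO.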

[18] = ATG_GRE_CIS: Attagene CIS-FACTORIAL HepG2 Assay for human Glucocorticoid Response Elements (GRE) (AID 2282947); settings: HepG2 GRE cis-reporter, Attagene multiplex mRNA; actives raise or lower the signal
Method in brief: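 Transient MRTU transfection of human HepG2 liver cells; cis-regulated reporters report endogenous factors. 24 h dosing → RNA isolation → RT-PCR → 6-FAM primer extension → HpaI cut → CE fragment analysis. Bidirectional fit, DMSO negative control.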

Transcription factor E2F1 (Homo sapiens), sequence (Q01094 whole entry, looked up): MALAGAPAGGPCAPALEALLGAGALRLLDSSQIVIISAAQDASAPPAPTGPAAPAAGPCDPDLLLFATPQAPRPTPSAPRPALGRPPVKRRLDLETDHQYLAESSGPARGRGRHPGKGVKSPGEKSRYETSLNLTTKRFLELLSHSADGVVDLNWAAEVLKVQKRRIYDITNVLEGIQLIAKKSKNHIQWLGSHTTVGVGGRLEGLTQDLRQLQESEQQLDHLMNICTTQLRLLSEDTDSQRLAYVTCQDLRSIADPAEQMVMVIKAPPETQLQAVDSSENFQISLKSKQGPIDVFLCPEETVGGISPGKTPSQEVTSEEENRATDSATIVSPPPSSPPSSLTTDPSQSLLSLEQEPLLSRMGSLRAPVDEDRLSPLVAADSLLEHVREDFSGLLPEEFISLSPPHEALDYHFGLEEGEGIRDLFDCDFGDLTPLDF

SMILES: CCC(C)n1c(=O)[nH]c(C)c(Br)c1=O (stereo not drawn)
- outcome [1]: inactive
- outcome [2]: inactive
- outcome [3]: inactive
- outcome [4]: inactive
- outcome [5]: inactive
- outcome [6]: inactive
- outcome [7]: inactive
- outcome [8]: inactive
- outcome [9]: inactive
- outcome [10]: inactive
- outcome [11]: inactive
- outcome [12]: inactive
- outcome [13]: inactive
- outcome [14]: inactive
- outcome [15]: inactive
- outcome [16]: inactive

SMILES: CCCN(CC)CC1COC2(CCC(C(C)(C)C)CC2)O1 (stereo not drawn)
- outcome [1]: inactive
- outcome [2]: inactive
- AC50 [3]: 15 µM (active)
- outcome [4]: inactive
- outcome [5]: inactive
- AC50 [6]: 16.9 µM (active)
- outcome [7]: inactive
- outcome [17]: inactive
- outcome [8]: inactive
- outcome [18]: inactive
- outcome [10]: inactive
- outcome [11]: inactive
- outcome [12]: inactive
- AC50 [13]: 22.7 µM (active)
- AC50 [14]: 50 µM (active)
- AC50 [15]: 60.3 µM (active)
- AC50 [16]: 50 µM (active)

SMILES: COP(=S)(OC)SCn1nnc2ccccc2c1=O
- outcome [1]: inactive
- outcome [2]: inactive
- AC50 [3]: 23.7 µM (active)
- outcome [4]: inactive
- outcome [5]: inactive
- outcome [6]: inactive
- outcome [7]: inactive
- outcome [8]: inactive
- outcome [10]: inactive
- outcome [11]: inactive
- outcome [12]: inactive
- outcome [13]: inactive
- outcome [14]: inactive
- outcome [15]: inactive
- AC50 [16]: 17.3 µM (active)

SMILES: COP(=S)(OC)Oc1ccc([N+](=O)[O-])c(C)c1
- outcome [1]: inactive
- outcome [2]: inactive
- AC50 [3]: 28.9 µM (active)
- AC50 [4]: 13.7 µM (active)
- outcome [5]: inactive
- outcome [6]: inactive
- outcome [7]: inactive
- outcome [17]: inactive
- outcome [8]: inactive
- outcome [9]: inactive
- outcome [18]: inactive
- outcome [10]: inactive
- outcome [11]: inactive
- outcome [12]: inactive
- outcome [13]: inactive
- outcome [14]: inactive
- outcome [15]: inactive
- AC50 [16]: 50 µM (active)

SMILES: CC1(C)C(C=C(Cl)Cl)C1C(=O)OC(C#N)c1cccc(Oc2ccccc2)c1 (stereo not drawn)
- outcome [1]: inactive
- outcome [2]: inactive
- outcome [3]: inactive
- AC50 [4]: 14.6 µM (active)
- outcome [5]: inactive
- outcome [6]: inactive
- outcome [7]: inactive
- outcome [17]: inactive
- outcome [8]: inactive
- outcome [18]: inactive
- outcome [10]: inactive
- outcome [11]: inactive
- outcome [12]: inactive
- outcome [13]: inactive
- outcome [14]: inactive
- outcome [15]: inactive
- AC50 [16]: 14.9 µM (active)
